This is a sample that favours compounds with a hit; in the whole collection about 6% have one here.
D1 ag = activates the human D1 dopamine receptor | AID 504660 | HEK293 T-REx D1 cells, calcium flux, agonist mode | P21728 | activation, % at 2 µM | actives 1% (n = 360,000); in the data active = activation above about 30%
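Inducible HEK293 T-REx D1 cells, force-coupled to calcium signalling, were plated at 4000 cells/well with tetracycline and held overnight at 30 C. After no-wash calcium dye loading, compound-evoked calcium rise over 180 s flagged agonists.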
D3 ag = agonists of human D3 dopamine receptor | max activation, % | D3R DiscoveRx beta-arrestin cells, luminescence, 90 min | P35462 | AID 652048 | actives 0.58% (n = 410,000); in the data active = max activation above about 30%
Target sequence (P35462 whole entry, looked up): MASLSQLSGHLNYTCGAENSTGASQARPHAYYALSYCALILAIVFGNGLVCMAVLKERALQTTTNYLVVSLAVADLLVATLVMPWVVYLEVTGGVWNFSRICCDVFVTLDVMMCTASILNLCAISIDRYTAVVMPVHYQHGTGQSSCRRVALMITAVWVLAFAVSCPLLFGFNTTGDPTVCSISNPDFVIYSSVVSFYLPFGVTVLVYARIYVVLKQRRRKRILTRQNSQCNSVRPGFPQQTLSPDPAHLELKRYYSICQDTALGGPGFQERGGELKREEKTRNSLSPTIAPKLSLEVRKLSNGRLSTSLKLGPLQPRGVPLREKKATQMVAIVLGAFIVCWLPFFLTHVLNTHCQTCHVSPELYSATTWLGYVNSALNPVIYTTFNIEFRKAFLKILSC
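Cells at 1500/well, incubated overnight, then treated with pinned compounds (dopamine as control) for 90 min at 37 degrees C. DiscoveRx reagent added for 30 - 60 minutes at room temperature; luminescence read.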
D1 antag = human D1 dopamine receptor antagonism; HEK293 TREx D1 cells, calcium flux, dopamine EC80; stronger effect = lower value; activity change, negative = inhibition, % at 10 µM; AID 504652; P21728; actives 3.2% (n = 360,000); in the data active = activity change below about -30%
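Antagonism measured as reduced calcium response to an EC80 dopamine addition following 180 s compound pre-read; cells were inducible HEK293 Trex D1 plated overnight at 30 C, read kinetically at 1 cycle/sec.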
D1 PAM = human D1 dopamine receptor positive modulation; P21728; HEK293 TREx D1 cells, calcium flux, dopamine EC20 potentiation; potentiation, % at 10 µM; actives 0.036% (n = 360,000); in the data active = potentiation above about 30%
D3 antag = blocks the human D3 dopamine receptor; P35462; D3R cells, DiscoveRx beta-arrestin luminescence, antagonist mode; stronger effect = lower value; max response, negative = inhibition, %; actives 2.5% (n = 360,000); in the data active = max response below about -50%; inconclusive = no clear call, values can overlap the other calls
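Cells plated overnight at 1500 cells/well, then exposed to library compounds with dopamine controls for 90 minutes at 37 degrees C. DiscoveRx reagent added for 30–60 minutes at room temperature; luminescence read, quantitative HTS format.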
Hits are given with their value; 0 = inactive; ? = inconclusive; - = no result shown.

SMILES	D1 ag	D3 ag	D1 antag	D1 PAM	D3 antag
CN1CCCC(OC(=O)c2ccc(C#N)cc2)C1 (centres undefined)	0	0	0	0	0
Cc1ccc(C)c(OCC(=O)Nc2ccc(N3CCOCC3)cc2)c1	0	0	0	0	0
CC(NCc1ccc(S(N)(=O)=O)cc1)C(=O)N1CCc2ccccc21 (centres undefined)	0	0	0	0	0
CCCN(CCC)CCNC(=O)C1CCCN(S(=O)(=O)c2ccc3c(c2)oc(=O)n3C)C1 (centres undefined)	0	46.4	0	0	0
O=[N+]([O-])c1c(NCCCO)cc(SCc2ccco2)c2nonc12	0	0	0	0	-63
COc1ccc(-c2nnc(C3CCN(S(=O)(=O)c4cccc(Cl)c4)CC3)o2)cc1	0	0	0	0	-
CCc1ccc(-n2c(=O)c3c(C)c(C(=O)N(C)C)sc3n(CC(=O)NCC3CCCO3)c2=O)cc1 (centres undefined)	0	0	0	0	0
CO/N=C(\C(=O)N[C@@H]1C(=O)N2C(C(=O)[O-])=C(C[n+]3cccc4c3CCC4)CS[C@H]12)c1csc(N)n1	-	0	-	-	-
COc1ccc(S(=O)(=O)N2CCC(n3c(C)nc4cccnc43)CC2)cc1Cl	0	0	-34	0	-
COc1cc(Cl)c(NC(=O)c2cc(S(=O)(=O)N3CCOCC3)cn2C)c(OC)c1	0	0	0	0	-
Cc1ccc(Sc2ccc(NC(=O)CCl)cc2)c(C)c1	0	0	-73	0	0
COc1ccccc1NS(=O)(=O)c1cccc(C(=O)NCC(c2cccs2)N(C)C)c1 (centres undefined)	-	0	-	-	-85.3
COc1ccc(/C(C)=N/NC(=O)c2ccc(CSc3nncn3C)cc2)cc1	0	0	0	0	0
CC(C)(C)c1ccc(Cn2c(=N)n(CC(O)c3ccco3)c3ccccc32)cc1 (centres undefined)	72	0	0	0	0
N#Cc1ccsc1NC(=O)CN1C(=O)NC2(CCCC2)C1=O	0	-	-33	0	-
COc1ccc(CN(C)c2ccc(S(=O)(=O)N3CCN(C)CC3)cc2[N+](=O)[O-])cc1OC	0	0	-46	0	0
Cc1cccc(S(=O)(=O)N2CCN(Cc3ccc4c(c3)OCO4)CC2)c1	0	0	-34	0	0
FCCCOc1ccc(/C=N/OCc2c(Cl)cccc2Cl)cc1	0	0	0	0	-65
Cc1cccc(CNC(=O)Cn2ccc3cc(S(=O)(=O)N4CCCC4)ccc32)c1	0	0	0	0	0
Cc1ccc(-n2ncc(C(=O)Nc3ccc4c(c3)OCCO4)c2C2CCN(C(=O)OC(C)(C)C)CC2)cc1	0	0	0	0	-
Cc1c(OCC(=O)N2CCC(C(=O)O)CC2)ccc2c1oc(=O)c1ccccc12	0	0	0	0	0
CCOc1ccc(NC(=O)CSc2ncc3c(n2)-c2ccccc2N(C)S3(=O)=O)cc1	0	0	0	0	-
C=CCn1c(SCC(=O)N2CCCCCC2)nc2ccccc2c1=O	0	0	-32.2	0	0
CCCCC(=O)Nc1nc(C)c(C(C)=O)s1	0	0	-50	-	0
CC(C)C(Cl)=NOC(=O)Nc1ccc(S(N)(=O)=O)cc1	-	0	-	-	0
SMILES	D1 ag	D3 ag	D1 antag	D1 PAM	D3 antag
Cc1csc(NC(=O)c2ccc(COc3ccccc3)o2)n1	0	0	-35	0	0
O=C(NCC(c1ccc(F)cc1)N1CCOCC1)c1nn(-c2ccccc2)c(=O)c2ccccc12 (centres undefined)	0	0	0	-	-83
O=C(Nc1nnc(S(=O)(=O)N2CCc3ccccc32)s1)c1ccccc1	0	0	0	0	-
O=C(N=c1ccn(-c2nc3ccccc3nc2NS(=O)(=O)c2ccc(Cl)cc2)cc1)c1ccccc1Cl	88.7	-	0	0	-
CC(C)(C)C(=O)NC(NC(=S)Nc1sc2c(c1C#N)CCCC2)C(Cl)(Cl)Cl (centres undefined)	0	0	0	0	-55
Oc1ccc(Cl)cc1Cc1cc(Cl)ccc1O	111.0	0	0	0	0
O=C(CCN1CCCCC1)Nc1ccc(Br)cc1	0	0	0	0	-69.5
Cc1ccc(C)c(S(=O)(=O)Nc2ccc(C(=O)NCC(c3ccco3)N3CCCCC3)cc2)c1 (centres undefined)	0	0	0	0	0
CC1CCC2(CC1)NC(=O)N(CC(=O)NCCc1ccc(F)cc1)C2=O (centres undefined)	0	0	0	0	0
COc1cc(OC)cc(C(=O)NC(=S)N2CCCCCC2)c1	0	0	0	0	0
Cc1ccc(CNC(=O)CCC(=O)N2CC(C)Oc3ccc(Cl)cc32)cc1 (centres undefined)	0	0	0	0	0
Cc1ccc(NC(=O)c2ccco2)c(NC(=O)c2ccc(Cl)cc2)c1	0	0	0	0	0
Cc1cc(Cl)ccc1OCC(=O)OC(C)C(=O)N(C)C (centres undefined)	0	0	0	0	0
O=c1cc(-c2ccccc2)nc2c(-c3ccccc3)c(C(F)(F)F)[nH]n12	0	0	-31.2	0	0
COC(=O)c1cc(NC(=O)Nc2cc(OC)ccc2OC)cc(C(=O)OC)c1	0	0	0	0	0
O=C1C=C(c2ccc(-c3ccccc3)cc2)C[C@@H](c2ccc(Cl)cc2)C1	0	0	-36.3	0	0
